Results: PubChem BioAssay (EPA / NIEHS)
Activity calls are given as the source filed them. How the source made its calls: active means hit-call score of the fitted dose curve at least 0.9, where 1 is the maximum; inactive means score below 0.9.

What was measured:
Conditions in all cases: mRNA level, 48 h; actives raise or lower the signal
[1] = read-out: Fatty acid synthase (Homo sapiens) (UniProt P49327); experiment: LTEA_HepaRG_FASN: Life Technologies and Expression Analysis (LTEA) Assay for Fatty Acid Synthase (FASN) using HepaRG (AID 2283448);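 on AC50: differentiated human HepaRG liver cells in serum-free induction medium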
Method in brief: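 In human HepaRG cultures, 48 h chemical exposure (up to 100 uM, 0.5% DMSO) preceded TaqMan qRT-PCR of FASN.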

[2] = read-out: Cyclin D2 (CCND2), CCND2 (gene 894); experiment: LTEA_HepaRG_CCND2: Life Technologies and Expression Analysis (LTEA) Assay for Cyclin D2 (CCND2) using HepaRG (AID 2283449)
Method in brief: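 CCND2 transcript levels, quantified by qRT-PCR and normalised to three housekeeping genes, were fitted bidirectionally against 0.5% DMSO. HepaRG cultures were dosed 48 h in duplicate with an 8-point half-log series up to 100 uM.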

[3] = read-out: Cyclin Dependent Kinase Inhibitor 1A (CDKN1A), CDKN1A (gene 1026); experiment: LTEA_HepaRG_CDKN1A: Life Technologies and Expression Analysis (LTEA) Assay for Cyclin Dependent Kinase Inhibitor 1A (CDKN1A) using HepaRG (AID 2283450)
Method in brief: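 Gain or loss of CDKN1A transcript is scored by bidirectional fitting against 0.5% DMSO vehicle. Human HepaRG cultures receive chemicals for 48 h across an 8-point series peaking at 100 uM; expression comes from qRT-PCR.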

[4] = read-out: Cyclin D1 (CCND1), CCND1 (gene 595); experiment: LTEA_HepaRG_CCND1: Life Technologies and Expression Analysis (LTEA) Assay for Cyclin D1 (CCND1) using HepaRG (AID 2283451);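 on AC50: differentiated human HepaRG liver cells in serum-free induction medium; TaqMan qRT-PCR transcript level normalised to ACTB GAPDH and POLR2A housekeeping genes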
Method in brief: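 Expression change is measured by qRT-PCR in HepaRG cells after 48 h treatment across eight concentrations topping at 100 uM, with duplicate wells and DMSO (0.5%) serving as baseline for bidirectional fitting.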

[5] = read-out: catalase (CAT), CAT (gene 847); experiment: LTEA_HepaRG_CAT: Life Technologies and Expression Analysis (LTEA) Assay for catalase (CAT) using HepaRG (AID 2283452);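 on AC50: TaqMan qRT-PCR signal normalized to ACTB GAPDH and POLR2A housekeeping genes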
Method in brief: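 Expression of CAT was quantified by TaqMan qRT-PCR with ACTB/GAPDH/POLR2A normalization after 48 h chemical exposure of HepaRG. Eight-point half-log series, top 100 uM, in 0.5% DMSO; gain or loss fitted against vehicle.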

[6] = read-out: flavin-containing dimethylaniline monooxygenases 3 (FMO3), FMO3 (gene 2328); experiment: LTEA_HepaRG_FMO3: Life Technologies and Expression Analysis (LTEA) Assay for flavin-containing dimethylaniline monooxygenases 3 (FMO3) using HepaRG (AID 2283453);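 on AC50: differentiated human HepaRG liver cells in serum-free induction medium; FMO3 transcript by TaqMan qRT-PCR normalized to ACTB GAPDH and POLR2A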
Method in brief: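 Eight-point concentration-response in serum-free HepaRG cultures (top 100 uM, 0.5% DMSO, 48 h). Read-out: FMO3 mRNA level normalized to three endogenous control genes, fitted bidirectionally versus vehicle.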

[7] = read-out: Cytochrome P450 (CYP1A1), CYP1A1 (gene 1543); experiment: LTEA_HepaRG_CYP1A1: Life Technologies and Expression Analysis (LTEA) Assay for Cytochrome P450 (CYP1A1) using HepaRG (AID 2283454)
Method in brief: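 Using HepaRG cultures with 0.5% DMSO as vehicle, eight-concentration exposures (max 100 uM) lasted 48 h. Transcript levels were measured by TaqMan qRT-PCR and normalized to ACTB, GAPDH and POLR2A.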

[8] = read-out: CFLAR gene, CFLAR (gene 8837); experiment: LTEA_HepaRG_CFLAR: Life Technologies and Expression Analysis (LTEA) Assay for CFLAR gene using HepaRG (AID 2283455)
Method in brief: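 Transcript level by qRT-PCR (normalized to ACTB, GAPDH and POLR2A) after 48 h chemical exposure of HepaRG cells, top concentration 100 uM with half-log steps, 0.5% DMSO vehicle, duplicates; fitted bidirectionally against DMSO baseline.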

[9] = read-out: Forkhead box O1 (FOXO1), FOXO1 (gene 2308); experiment: LTEA_HepaRG_FOXO1: Life Technologies and Expression Analysis (LTEA) Assay for Forkhead box O1 (FOXO1) using HepaRG (AID 2283456)
Method in brief: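 FOXO1 transcript quantified by qRT-PCR after 48 h chemical exposure (top 100 uM, half-log steps, 0.5% DMSO) of HepaRG cells, housekeeping-normalized (ACTB/GAPDH/POLR2A). Changes fitted in both directions relative to vehicle.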

Chain of Fatty acid synthase (Homo sapiens) (P49327 whole entry, looked up): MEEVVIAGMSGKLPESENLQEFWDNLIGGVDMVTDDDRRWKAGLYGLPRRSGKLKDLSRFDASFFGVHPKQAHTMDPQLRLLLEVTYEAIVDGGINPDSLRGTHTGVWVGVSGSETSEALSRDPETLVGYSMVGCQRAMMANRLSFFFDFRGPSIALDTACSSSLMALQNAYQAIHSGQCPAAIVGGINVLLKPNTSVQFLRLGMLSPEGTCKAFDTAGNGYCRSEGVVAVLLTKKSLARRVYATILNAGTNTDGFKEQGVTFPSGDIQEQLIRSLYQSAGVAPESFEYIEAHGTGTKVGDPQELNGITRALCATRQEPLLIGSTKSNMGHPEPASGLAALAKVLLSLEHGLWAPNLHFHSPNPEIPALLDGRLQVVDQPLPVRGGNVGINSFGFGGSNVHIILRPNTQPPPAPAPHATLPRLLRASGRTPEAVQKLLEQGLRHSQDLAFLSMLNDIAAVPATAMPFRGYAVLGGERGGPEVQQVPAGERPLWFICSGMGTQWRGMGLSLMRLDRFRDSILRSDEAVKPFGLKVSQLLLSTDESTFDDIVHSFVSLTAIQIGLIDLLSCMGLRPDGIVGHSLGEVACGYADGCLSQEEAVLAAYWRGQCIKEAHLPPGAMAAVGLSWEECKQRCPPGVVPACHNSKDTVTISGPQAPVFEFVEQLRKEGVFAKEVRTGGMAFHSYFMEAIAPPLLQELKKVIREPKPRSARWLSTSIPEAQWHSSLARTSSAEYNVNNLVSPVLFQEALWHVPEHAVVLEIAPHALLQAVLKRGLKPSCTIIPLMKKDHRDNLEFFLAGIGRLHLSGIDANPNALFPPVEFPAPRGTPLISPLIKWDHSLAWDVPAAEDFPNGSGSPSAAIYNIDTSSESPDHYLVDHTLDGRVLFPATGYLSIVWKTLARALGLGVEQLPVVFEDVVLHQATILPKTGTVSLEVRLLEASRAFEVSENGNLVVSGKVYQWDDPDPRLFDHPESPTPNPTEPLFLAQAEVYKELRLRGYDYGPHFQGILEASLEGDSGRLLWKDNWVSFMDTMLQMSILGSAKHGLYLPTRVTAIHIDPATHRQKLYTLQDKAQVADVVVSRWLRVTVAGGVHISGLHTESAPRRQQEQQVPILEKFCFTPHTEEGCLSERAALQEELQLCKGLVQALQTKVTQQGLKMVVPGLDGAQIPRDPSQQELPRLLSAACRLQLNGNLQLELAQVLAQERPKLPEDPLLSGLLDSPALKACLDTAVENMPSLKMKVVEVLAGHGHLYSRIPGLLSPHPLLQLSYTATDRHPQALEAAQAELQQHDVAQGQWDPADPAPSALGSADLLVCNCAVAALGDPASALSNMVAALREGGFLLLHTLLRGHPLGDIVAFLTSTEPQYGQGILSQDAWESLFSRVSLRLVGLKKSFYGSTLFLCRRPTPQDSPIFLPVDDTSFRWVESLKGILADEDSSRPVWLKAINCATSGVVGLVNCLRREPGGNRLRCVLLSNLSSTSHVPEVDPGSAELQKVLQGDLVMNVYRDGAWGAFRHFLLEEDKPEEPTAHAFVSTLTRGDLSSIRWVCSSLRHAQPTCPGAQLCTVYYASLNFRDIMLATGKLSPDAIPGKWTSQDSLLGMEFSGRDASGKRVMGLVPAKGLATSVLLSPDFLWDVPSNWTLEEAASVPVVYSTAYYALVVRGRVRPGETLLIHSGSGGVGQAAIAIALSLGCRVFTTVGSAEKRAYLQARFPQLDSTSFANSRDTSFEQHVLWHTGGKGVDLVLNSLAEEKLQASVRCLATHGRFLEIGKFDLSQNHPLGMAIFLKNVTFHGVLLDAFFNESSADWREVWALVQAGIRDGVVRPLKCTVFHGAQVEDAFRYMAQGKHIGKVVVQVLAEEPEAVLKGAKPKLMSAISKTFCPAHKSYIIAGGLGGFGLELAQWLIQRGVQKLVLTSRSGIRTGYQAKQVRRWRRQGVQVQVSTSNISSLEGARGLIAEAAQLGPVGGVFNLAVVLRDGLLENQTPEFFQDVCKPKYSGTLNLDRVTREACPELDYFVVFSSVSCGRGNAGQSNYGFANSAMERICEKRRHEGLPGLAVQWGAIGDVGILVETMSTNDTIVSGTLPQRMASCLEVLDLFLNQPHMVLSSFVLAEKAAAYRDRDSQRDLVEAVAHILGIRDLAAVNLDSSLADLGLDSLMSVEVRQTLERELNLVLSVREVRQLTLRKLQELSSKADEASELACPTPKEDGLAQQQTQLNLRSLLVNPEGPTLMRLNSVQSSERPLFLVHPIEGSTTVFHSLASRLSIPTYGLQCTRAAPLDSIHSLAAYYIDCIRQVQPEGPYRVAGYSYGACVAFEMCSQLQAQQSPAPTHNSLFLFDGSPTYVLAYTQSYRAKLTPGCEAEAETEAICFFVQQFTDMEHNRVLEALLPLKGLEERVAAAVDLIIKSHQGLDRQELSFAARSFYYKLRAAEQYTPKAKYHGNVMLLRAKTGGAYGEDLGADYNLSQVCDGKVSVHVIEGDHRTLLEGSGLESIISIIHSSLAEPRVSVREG

Compound | outcome [1] | outcome [2] | outcome [3] | outcome [4] | outcome [5] | outcome [6] | AC50 [7] | outcome [8] | outcome [9] | AC50 [1] | AC50 [2] | AC50 [5] | AC50 [6] | outcome [7] | AC50 [8] | AC50 [9] | AC50 [3] | AC50 [4]
O=C(O)c1[nH]n(-c2ccc(S(=O)(=O)O)cc2)c(=O)c1N=Nc1ccc(S(=O)(=O)O)cc1 | inactive | inactive | inactive | inactive | inactive | inactive | 33 µM (active) | inactive | inactive | – | – | – | – | – | – | – | – | –
CC(C)c1cccc(C(C)C)c1 | inactive | inactive | inactive | inactive | inactive | inactive | 66.1 µM (active) | inactive | inactive | – | – | – | – | – | – | – | – | –
CC(=O)O[C@]1(C(C)=O)CC[C@H]2[C@@H]3C=C(Cl)C4=CC(=O)[C@@H]5C[C@@H]5[C@]4(C)[C@H]3CC[C@@]21C | – | – | inactive | inactive | – | – | – | – | – | 50 µM (active) | 0.0078 µM (active) | 50 µM (active) | 36.1 µM (active) | inactive | 50 µM (active) | 50 µM (active) | – | –
COC(=O)CCCC(=O)OC | inactive | inactive | inactive | inactive | inactive | inactive | – | inactive | inactive | – | – | – | – | inactive | – | – | – | –
CC(=O)OC1CC(C)OC(C)O1 (stereo not given) | inactive | inactive | inactive | inactive | inactive | inactive | 50 µM (active) | inactive | inactive | – | – | – | – | – | – | – | – | –
O=C1c2c(O)cccc2Cc2cccc(O)c21 | inactive | inactive | inactive | inactive | inactive | inactive | 22.1 µM (active) | inactive | inactive | – | – | – | – | – | – | – | – | –
CCCCCCC(CCCCCCCCCCC(=O)OCC(COC(C)=O)OC(C)=O)OC(C)=O (stereo not given) | inactive | inactive | inactive | inactive | inactive | inactive | – | inactive | inactive | – | – | – | – | inactive | – | – | – | –
Cc1ccc(-c2cc(C(F)(F)F)nn2-c2ccc(S(N)(=O)=O)cc2)cc1 | – | inactive | inactive | inactive | – | – | 12.5 µM (active) | – | – | 76.7 µM (active) | – | 83.6 µM (active) | 76.8 µM (active) | – | 78.3 µM (active) | 77.2 µM (active) | – | –
CCc1nc(N)nc(N)c1-c1ccc(Cl)cc1 | inactive | inactive | – | inactive | – | – | – | inactive | inactive | – | – | 30.6 µM (active) | 69.4 µM (active) | inactive | – | – | 70.2 µM (active) | –
CC(COCC(C)OC(=O)c1ccccc1)OC(=O)c1ccccc1 (stereo not given) | inactive | inactive | inactive | inactive | inactive | inactive | 87.6 µM (active) | inactive | inactive | – | – | – | – | – | – | – | – | –
NC(=Nc1ccccc1)Nc1ccccc1 | inactive | inactive | inactive | inactive | inactive | inactive | 50 µM (active) | inactive | inactive | – | – | – | – | – | – | – | – | –
c1ccc2occc2c1 | inactive | inactive | inactive | inactive | inactive | inactive | – | inactive | inactive | – | – | – | – | inactive | – | – | – | –
OCC(CO)n1cnc(-c2ccc(F)cc2)c1-c1ccnc(Oc2ccccc2)n1 | inactive | inactive | inactive | – | inactive | inactive | 50 µM (active) | inactive | inactive | – | – | – | – | – | – | – | – | 20.1 µM (active)
Oc1ccccc1O | inactive | inactive | inactive | inactive | inactive | inactive | – | inactive | inactive | – | – | – | – | inactive | – | – | – | –
NCCOCCOCCN | inactive | inactive | inactive | inactive | inactive | inactive | 50 µM (active) | inactive | inactive | – | – | – | – | – | – | – | – | –
C=CCCCCCCCCCCCC | inactive | inactive | inactive | inactive | inactive | inactive | – | inactive | inactive | – | – | – | – | inactive | – | – | – | –
CCCCC(CC)COC(=O)CCCCCCCC(=O)OCC(CC)CCCC (stereo not given) | inactive | inactive | inactive | inactive | inactive | inactive | 50 µM (active) | inactive | inactive | – | – | – | – | – | – | – | – | –
Nc1nc(Cl)nc2c1ncn2[C@H]1C[C@H](O)[C@@H](CO)O1 | – | inactive | – | – | – | – | 0.749 µM (active) | inactive | – | 1.59 µM (active) | – | 0.887 µM (active) | 2.05 µM (active) | – | – | 1.65 µM (active) | 0.168 µM (active) | 3.49 µM (active)
CC(C)NCC(O)c1ccc(O)c(O)c1 (stereo not given) | – | inactive | – | – | – | – | 0.147 µM (active) | – | inactive | 0.219 µM (active) | – | 0.2 µM (active) | 0.451 µM (active) | – | 0.238 µM (active) | – | 0.148 µM (active) | 0.141 µM (active)
COc1ccc(OC(F)(F)F)cc1CN[C@H]1CCCN[C@H]1c1ccccc1 | – | inactive | – | – | – | – | 12.6 µM (active) | – | – | 83.9 µM (active) | – | 71.6 µM (active) | 72.7 µM (active) | – | 84.1 µM (active) | 93.8 µM (active) | 89.6 µM (active) | 87.1 µM (active)
